Experimental data taken from PubChem BioAssay.
Values joined by “and” are separate entries in the source; they are usually repeats but may differ in a detail not shown here. Identical values can stand only once. For some of these results: Potency and affinity values are given separately. Active and inactive are the calls of the source.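 How the source made its calls, unless noted: active means compounds killing one labelled cell type while sparing the other, by normalised counts and ratio limits, not self-fluorescent; inactive means the rest.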

How the values were obtained:
[1] = polyglutamine-triggered caspase-3 activation inhibitors, cell-based (AID 1583); conditions: polyglutamine-induced caspase-3 activation, cell assay; stronger effect = higher value;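 tested at 10 µM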
[2] = suppressors of polyQ aggregation in yeast, 75Q-TubU reporter (AID 1593); conditions: Yeast 75Q polyglutamine aggregation reporter
[3] = rescue of polyQ-huntingtin neuronal dysfunction in worms, whole organism, C. elegans mechanosensory neurons, N-terminal huntingtin (AID 1599); conditions: touch response, stronger effect = higher value
[4] = inhibitors of mitochondrial cytochrome c release, biochemical, purified mitochondria (AID 1603); conditions: stronger effect = lower value;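 further: mouse liver mitochondria challenged with calcium chloride; signal normalized to the plate average as 100%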
[5] = inhibitors of polyQ protein aggregation (AID 1604); conditions: polyglutamine-induced protein aggregation inhibition assay; stronger effect = higher value; tested at 2.5 µM
[6] = enhancers of glutamate uptake in motor neurons, MN-1 cell line (AID 1612); conditions: MN-1 motor neuron cells, stronger effect = higher value;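 further: tested at 1 µM final; 0% = mean of DMSO vehicle wells on each plate; positive means more glutamate uptake than control and negative means less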
[7] = reducers of polyQ inclusions in PC12 cells, cell-based, NGF-treated PC12, GFPQ80 (AID 1614); conditions: PC12 NGF-treated GFP-polyQ80 inclusion reduction;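 further: lower means fewer inclusions and 0 means no inclusions at all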
[8] = suppressors of polyglutamine aggregation in yeast, 75Q-TubH (AID 1616); conditions: S. cerevisiae 75Q-TubH polyglutamine aggregation suppression; stronger effect = higher value
[9] = liver-stage malaria parasite growth inhibition, primary screen, cell-based, HepG2, luciferase luminescence, HepG2 viability (AID 624349; in the data active means parasite load remaining mostly below about 12%, no sharp cut-off; inactive means mostly above about 10%;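 further: 100% = mean of DMSO negative control wells on the same plate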); conditions: P. berghei liver stage in HepG2, luciferase luminescence, concentration not given here; parasite load remaining: stronger effect = lower value; viability: measured here: HepG2 viability without parasites
[10] = differential killing of epithelial or mesenchymal cells, primary screen, imaging, PC-3E GFP, TEM4-18 mCherry, co-culture (AID 1345086); conditions: imaging cell counts, at 1 µM; for red/green cell ratio (normalised): actives lie on both sides;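 on all read-outs here: cells exposed to compound for 72 h before imaging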;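 on red/green cell ratio (normalised): normalised mesenchymal count divided by normalised epithelial count so high means epithelial killing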
[11] = system: Aerobactin synthetase IucA (Klebsiella pneumoniae hvKP1); test: Biochemical IucA enzyme inhibition primary screen of the Spectrum library (AID 1346200; call rule not given here;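 further: 100% = wells without compound and 0% = wells lacking enzyme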); conditions: malachite green pyrophosphate, A620, at 8 µM, stronger effect = lower value
[12] = sensitizers of A549 cells to miR-34 induction, primary screen, imaging, A549 dox-inducible miR-34, nuclei and caspase counts (AID 1347080;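 active means compounds whose cell count with miR-34 switched on is under 0.7 times the count with it off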); conditions: A549 miR-34 inducible, Hoechst nuclei count, 48 h
[13] = target: Mitogen-activated protein kinase 7 (Homo sapiens) (UniProt Q13164); test: ERK5 transactivation activators in reporter cells, primary screen, cell-based, HTS (AID 1508626;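 active means luciferase signal above three times the same-plate solvent-only control wells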;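 further: luciferase driven by Gal4-ERK5 fusion binding five Gal4 sites before minimal TATA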); conditions: HeLa Gal4-ERK5 transactivation, 18 h, at 5 µM, stronger effect = higher value
Sequence of Mitogen-activated protein kinase 7 (Homo sapiens) (Q13164 whole entry, looked up, the tested form may be a part): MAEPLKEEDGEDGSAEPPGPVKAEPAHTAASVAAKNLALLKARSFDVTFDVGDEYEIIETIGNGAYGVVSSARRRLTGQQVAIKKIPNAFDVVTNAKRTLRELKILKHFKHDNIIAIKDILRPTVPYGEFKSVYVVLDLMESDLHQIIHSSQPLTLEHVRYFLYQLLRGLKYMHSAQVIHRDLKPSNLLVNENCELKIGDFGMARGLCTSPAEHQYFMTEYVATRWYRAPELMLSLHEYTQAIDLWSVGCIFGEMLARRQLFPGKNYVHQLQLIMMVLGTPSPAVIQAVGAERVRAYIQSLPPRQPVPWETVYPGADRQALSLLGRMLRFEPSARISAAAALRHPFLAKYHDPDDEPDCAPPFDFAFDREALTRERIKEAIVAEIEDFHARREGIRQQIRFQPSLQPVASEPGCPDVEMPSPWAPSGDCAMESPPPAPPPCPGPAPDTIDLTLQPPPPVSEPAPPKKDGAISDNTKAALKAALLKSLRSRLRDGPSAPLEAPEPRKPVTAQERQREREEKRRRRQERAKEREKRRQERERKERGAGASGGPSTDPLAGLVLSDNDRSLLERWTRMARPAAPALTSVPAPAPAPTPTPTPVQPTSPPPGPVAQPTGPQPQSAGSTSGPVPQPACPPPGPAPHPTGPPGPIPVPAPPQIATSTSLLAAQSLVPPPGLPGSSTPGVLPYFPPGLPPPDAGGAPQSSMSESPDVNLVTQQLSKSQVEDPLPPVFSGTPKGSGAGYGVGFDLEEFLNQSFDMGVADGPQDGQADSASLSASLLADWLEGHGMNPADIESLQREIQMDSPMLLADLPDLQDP

[14] = measured here: epithelial PC-3E GFP cell survival
[15] = measured here: mesenchymal TEM4-18 mCherry cell survival
[16] = measured here: relative caspase fold change +Dox/-Dox
[17] = measured here: total cells with miR-34 induction, stronger effect = lower value
[18] = measured here: total cells without miR-34 induction

Row | SMILES | inhibition [1] | score [2] | rescue above control [3] | cytochrome c release ratio [4] | inhibition of aggregation [5] | glutamate uptake change [6] | inclusion score [7] | aggregation suppression score [8] | parasite load remaining [9] | viability [9] | red/green cell ratio (normalised) [10] | normalised cell number [10, 14] | normalised cell number [10, 15] | activity remaining [11] | fold change ([12]; stronger effect = lower value) | fold change [12, 16] | cell count [12, 17] | cell count [12, 18] | luciferase signal [13]
1 | O=C1CC[C@@]2(O)[C@H]3Cc4ccc(O)c5c4C2(CCN3CC2CC2)[C@H]1O5 | -9.29% | 1.49 | -6.2 | 1.27 | 61.5% | 10.7% | 2 | 1.53 | 70.5% (inactive) and 73.3% (inactive) | 84.7% and 132% | 1.24 (inactive) | 1.01 | 1.26 | 104% (inactive) | 0.853 (inactive) | 4.3 | 11500 | 13400 | 
2 | O=C1C=CC(=O)c2ccccc21 |  |  |  |  |  |  |  |  |  |  | 0.81 (inactive) | 1.25 | 1.02 | 105% (inactive) |  |  |  |  | 388 AU (active)
3 | C=CCN1CC[C@]23c4c5ccc(O)c4OC2C(=O)CC[C@@]3(O)[C@H]1C5 (some centres not stated) | -6.59% | 1.27 | -8.32 | 1.12 | 68.2% | -6.41% | 2 | 1.13 | 96.1% (inactive) and 54.5% (inactive) | 79.4% and 88.1% | 1.09 (inactive) | 1.09 | 1.19 | 92.9% (inactive) | 0.923 (inactive) | 2.03 | 11800 | 12800 | 
4 | Oc1ccc2c3c1OC1[C@@H](O)CC[C@@]4(O)[C@@H](C2)N(CC2CCC2)CC[C@]314 (some centres not stated) | -4.48% | 1.45 | -8.65 | 0.87 | 52.2% | -2.6% | 2 | 1.67 | 136% (inactive) and 45% (inactive) | 75.1% and 93.8% | 0.87 (inactive) | 1.11 | 0.97 | 103% (inactive) | 0.892 (inactive) | 2.83 | 12000 | 13500 | 
5 | C[C@@H]1CC(Cl)CC[C@H]1C(=O)OC(C)(C)C (some centres not stated) |  |  |  |  |  |  |  |  |  |  | 1.02 (inactive) | 1.09 | 1.12 | 119% (inactive) |  |  |  |  | 
6 | CN1CCc2cc3c(cc2[C@H]1C1OC(=O)c2c1ccc1c2OCO1)OCO3 (some centres not stated) |  |  |  |  |  |  |  |  |  |  | 1.02 (inactive) | 0.99 | 1 | 121% (inactive) |  |  |  |  | 
